# Data from PubChem BioAssay (NCI).
# This is part of a sample that, as a whole, favours compounds with a hit. Of some 79,000 tested, about 15% had one in any assay. Unmarked numbers belong to inactive results. The source made the active and inactive calls. No stated cut-off is given here; in the data, active means growth inhibition above about 70%; inactive means the rest.
# Key:
# [1] = NCI Yeast Anticancer Drug Screen. Data for the rad50 strain (AID 155);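 further: 0% = growth of vehicle-only cultures of the same strain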; settings: S. cerevisiae rad50 strain growth inhibition, active compounds read high
# In short: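 Readout: growth inhibition relative to vehicle-treated cultures. Compound exposure was carried out in a genetically defined yeast strain deficient in DNA damage repair.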
# [2] = NCI Yeast Anticancer Drug Screen. Data for the mec2-1 strain (AID 157); settings: S. cerevisiae mec2-1 strain, active compounds read high
# In short: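 Test agents were screened against the mec2-1 yeast strain, with defined DNA repair or cell cycle alteration. Growth was scored as inhibition against vehicle-only controls.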
# [3] = NCI Yeast Anticancer Drug Screen. Data for the sgs1 mgt1 strain (AID 161);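 further: 0% = growth of cultures given vehicle only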; settings: S. cerevisiae sgs1 mgt1 strain, active compounds read high
# In short: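 Genetically altered yeast, compound exposure, growth inhibition relative to vehicle.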
# [4] = NCI Yeast Anticancer Drug Screen. Data for the bub3 strain (AID 167); settings: S. cerevisiae bub3 mutant strain, active compounds read high
# In short: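 Readout: yeast growth inhibition, expressed relative to vehicle-only wells. The test organism is a mutant strain from a panel with lesions in DNA repair or checkpoint genes.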
# [5] = NCI Yeast Anticancer Drug Screen. Data for the mlh1 rad18 strain (AID 175); settings: S. cerevisiae mlh1 rad18 strain growth inhibition, active compounds read high
# In short: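 In this whole-cell yeast screen, a strain with altered DNA damage repair is challenged with compound, and its growth is measured against matched vehicle-treated controls.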
# [6] = NCI Yeast Anticancer Drug Screen. Data for the cln2 rad14 strain (AID 165);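 further: 0% = growth equal to vehicle treated cultures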; settings: S. cerevisiae cln2 rad14 strain, active compounds read high
# In short: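 Growth of compound-exposed yeast (cln2 rad14 genotype) measured and expressed as inhibition relative to vehicle.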
# [7] = at 5.0 µM (retest, dose inferred, filed as 0.5)
# [8] = at 50.0 µM (retest, dose inferred, filed as 5.0)
SMILES,"growth inhibition [1, 7] [%]","growth inhibition [1, 8]",growth inhibition ([1]; at 50.0 µM),"growth inhibition [2, 7] [%]","growth inhibition [2, 8]",growth inhibition ([2]; at 50.0 µM),"growth inhibition [3, 7] [%]","growth inhibition [3, 8]",growth inhibition ([3]; at 50.0 µM),"growth inhibition [4, 7] [%]","growth inhibition [4, 8]",growth inhibition ([4]; at 50.0 µM),"growth inhibition [5, 7] [%]","growth inhibition [5, 8]",growth inhibition ([5]; at 50.0 µM),"growth inhibition [6, 7] [%]","growth inhibition [6, 8]",growth inhibition ([6]; at 50.0 µM)
CCOC(=O)c1ccc([N+](=O)[O-])o1,5,24%,94.4% (active),4,11%,53.1%,3,14%,66.1%,7,49%,91% (active),2,30%,83.7% (active),,,
O=C1NC(=O)/C(=C/C=C/c2ccccc2)S1,19,91% (active),40.9%,13,73% (active),25.9%,25,98% (active),47.8%,61,99% (active),48.1%,26,94% (active),90.2% (active),,,
CC(C)C1(c2ccccc2)C(=O)c2ccccc2C1=O,-6,42%,71.8% (active),-7,50%,77.5% (active),-5,73% (active),84.7% (active),-11,14%,79.2% (active),-8,37%,46.1%,,,
c1ccc(N=C2c3ccsc3C(=Nc3ccccc3)c3ccsc32)cc1,25,98% (active),80% (active),22,98% (active),75.5% (active),,,,51,97% (active),81.6% (active),,,,5,53%,84.5% (active)
Nc1ccc(Cc2ccc(N)cc2[N+](=O)[O-])c([N+](=O)[O-])c1,1,0%,14.6%,5,7%,25.9%,6,74% (active),66.8%,,,,-6,-2%,-18.9%,5,31%,39%
CCOc1c(Br)cc(Br)cc1/C=N/NS(=O)(=O)c1ccc(C)cc1,41,90% (active),75.7% (active),26,88% (active),74.5% (active),38,90% (active),82.2% (active),,,,48,91% (active),75% (active),30,87% (active),82.6% (active)
O=C1NN(C2=NNC3(C(=O)N2)c2ccccc2-c2ccccc23)C(c2ccccc2)=N/C1=C/c1ccc(O)cc1,1,-14%,21.4%,-14,9%,50%,-9,23%,65%,-14,9%,81.5% (active),-43,28%,83.2% (active),,,
O=C1c2ccccc2C(=O)c2sccc21,-97,91% (active),95.8% (active),-36,51%,84.8% (active),-43,62%,93.8% (active),-36,90% (active),90.5% (active),-75,92% (active),93.9% (active),-56,32%,56.3%
CCCCCCCCCCCCCCCCCCn1[se]c2ccccc2c1=O,7,7%,69.3%,16,16%,45.4%,17,17%,83.8% (active),0,0%,76.5% (active),-1,-1%,33.5%,,,
C[C@]12CCC3[C@@H](CC[C@@H]4c5nonc5CC[C@]34C)C1CCC(=O)N2 (stereo not given in full),10,24%,50.1%,5,17%,-4.95%,11,27%,51.5%,6,48%,31.9%,16,21%,25.4%,,,
CC(=O)OC12CC(C(F)(F)F)(C(F)(F)F)OC1(OC(C)=O)CC(C(F)(F)F)(C(F)(F)F)O2 (stereo not given),1,15%,49.5%,-8,48%,29.8%,4,66%,50.2%,,,,-4,66%,86.3% (active),18,56%,71% (active)
COc1ccc2nc3cc(Cl)ccc3c(NCCNCCCNC(=O)c3cc(-c4ccccc4)nc4ccccc34)c2c1,-14,98% (active),96.3% (active),-1,87% (active),93.9% (active),-5,69%,95.2% (active),,,,-11,98% (active),98.2% (active),30,98% (active),97.5% (active)
Cn1c2ccccc2c2c(C#N)c(C#N)c([N+](=O)[O-])cc21,30,98% (active),97.2% (active),29,98% (active),78.5% (active),9,98% (active),75.2% (active),,,,26,98% (active),76.8% (active),9,97% (active),42%
CCOC(=O)C(C(=O)OCC)C1(c2ccccc2)OC(=O)c2ccccc21 (stereo not given),0,13%,0.55%,13,27%,5.3%,-1,21%,52.9%,-7,-6%,8.8%,-4,5%,-8.55%,,,
O=C(CC(=O)c1ccccc1)CC1(O)CCCCC1,22,42%,61.1%,2,16%,78.9% (active),4,34%,79.9% (active),15,86% (active),96% (active),6,29%,89.1% (active),,,
COc1ccc(NC(=O)CCC(NS(=O)(=O)c2ccc(C)cc2)C(=O)O)cc1 (stereo not given),-6,-3%,19.4%,-4,-5%,8.6%,-7,-23%,7.7%,,,,-3,-3%,19.1%,-8,-17%,10.4%
C/C(=N/Nc1ccc([N+](=O)[O-])cc1[N+](=O)[O-])C1=CCC(C(C)(C)C)CC1 (stereo not given),7,2%,-6.7%,-4,-11%,-32.5%,-5,27%,-7.05%,,,,-7,-6%,11.8%,4,-1%,38.8%
CCc1c(Nc2ccccc2C)[nH]c(N)nc1=S,-2,-32%,-6.6%,-2,-7%,5.35%,-1,-7%,12.4%,,,,-1,-7%,-12.4%,-7,-15%,-7%
CCOC(=O)N1CCN(c2cc(C)nc3cc(OC)ccc23)CC1,4,-4%,21.1%,-1,1%,5.9%,0,-5%,17.6%,3,1%,59.5%,0,-7%,38.9%,-1,-5%,
CN(C)CCSc1cc(-c2ccccc2)c2ccccc2n1,-7,90% (active),59.5%,6,87% (active),29.9%,-8,91% (active),39.9%,9,97% (active),53.7%,15,92% (active),78.2% (active),26,94% (active),21.9%
